Screening results as filed in PubChem BioAssay.
p53ts 32C tox = kills p53ts cells at the permissive temperature | H1299-p53A138V at 32C, ATP luminescence viability, 24 h | Potency, µM (top dose mostly 46.1 µM), inactives show at the highest dose activity change, negative = cytotoxicity, hits mostly cytotoxic | hit rate 0.93% among 130,000 | AID 924;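 further: 0% = DMSO and -100% = full killing by reference compound; nearly all actives have a fitted effect of over 55% in size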
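ATP-content luminescence (ATPlite) read-out after 24 h compound exposure at 32C in H1299-p53A138V cells (600/well). Tested up to 46 uM. Normalized to DMSO (0%) and 100 uM tamoxifen (100% killing); Hill-fit AC50.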
Imprint erasure = induces erasure of genomic imprints in mouse ES cells; Potency, µM (series often up to 60.7 µM), for the others: at the top dose activity change, positive = activation, hits mostly activators; AID 1948; hit rate 0.02% among 110,000; mouse ES Peg3-LacZ reporter, beta-gal luminescence, 40 h
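Gelatin-coated wells received 300 freshly trypsinized female ES cells with a Peg3LacZ-Neo reporter on the maternal allele, then incubated 40 hours at 37C. BetaGlo was added for 5 minutes at room temperature before a single luminescence read.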
IkB signaling = IkB pathway inhibition in ABC-DLBCL cells. ABC-DLBCL IkBa-CBG/CBR dual luciferase ratio, 4 h; response scale: scaled: untreated 0%, proteasome inhibitor 100%. AID 445. hit rate 0.04% among 110,000. Potency, µM (doses to about 57.1 µM), without a hit: at the top dose IkBa stabilization activation; active means well fitted curve in the direction sought with a large enough effect in the signal ratio, not every such curve was filed as active; inconclusive means small, poorly fitted or top-dose-only effect, or a change in a side signal; the % refers to the signal ratio;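 further: the direction sought is a rising ratio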
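Curves were fitted separately to fusion (green), unfused (red) and ratio luminescence, then classed by r2, magnitude and activity. Cells: OCI-Ly3, 4 h compound plus doxycycline at 37C; 10 uM MG-132 defined full response.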
p53ts 39C tox = p53ts cell cytotoxicity, nonpermissive temperature; H1299-p53A138V viability at 39C, ATP luminescence, 24 h; Potency, µM (series often up to 46.1 µM), for the others: top-dose activity change, negative = cell killing, most hits filed as cytotoxic; hit rate 1.5% among 130,000; further: on the % scale 0 is the no-effect control and ±100 the full control effect; nearly all actives have a fitted effect of over 55% in size
* hit, by the source's call; ! = not active in a repeat; [ ] = remark or other dose. Shown are actives, neighbours in structure and some others; about 1.7% of the full set was active somewhere. Unless noted, the call rests on the fitted dose curve; in most records, active means well fitted curve in the direction sought with a large enough effect; inconclusive means small, poorly fitted or top-dose-only effect, or another doubt; inactive means no such curve, though single readings can be large; an effect the other way counts as inactive or inconclusive. Potency means the concentration at half of the fitted maximal effect.

Results for COc1ccccc1OCCCCn1c(C2CC(=O)N(c3ccccc3Cl)C2)nc2ccccc21 (centres undefined) ?
p53ts 32C tox: inconclusive; Imprint erasure: -6%[10.9 µM]; IkB signaling: inconclusive; p53ts 39C tox: 20µM*

How did CCCCCSc1nc2sc3c(c2c(=O)n1-c1ccc(OC)cc1)CCN(C(C)=O)C3 do in these assays?
p53ts 32C tox: inconclusive; Imprint erasure: -21%[10.9 µM]; IkB signaling: inconclusive; p53ts 39C tox: 13µM*

Results for Cc1c(C(=O)Nc2ccc(-c3nnc4n3CCCCC4)cc2)oc2c1ccc1ccccc12 ?
p53ts 32C tox: 1µM*; p53ts 39C tox: -25%

Results for Cc1cc(=O)n2[nH]c(NCc3ccc(F)cc3)nc2n1 ?
p53ts 32C tox: -4%; Imprint erasure: -4%[10.9 µM]; IkB signaling: 1%; p53ts 39C tox: -3%

Results for CC(=O)c1ccc(NC(=O)c2nc3ccccc3n(C)c2=O)cc1 ?
p53ts 32C tox: 2.5µM*; Imprint erasure: -30%[10.9 µM]; IkB signaling: -2%; p53ts 39C tox: 2.5µM*

Results for COc1ccc(-c2cc(C(F)(F)F)nc(N3CCCCCC3)n2)cc1 ?
p53ts 32C tox: -13%; Imprint erasure: -5%; IkB signaling: 0%; p53ts 39C tox: 0%

Results for Cc1cc(C)cc(NC(=O)CCc2c(C)nc3c(c2C)c(=O)n(C)c(=O)n3C)c1 ?
p53ts 32C tox: 4%; Imprint erasure: 21%[10.9 µM]; IkB signaling: inconclusive; p53ts 39C tox: 2%

How did O=C(O)CCC(=O)c1ccc2c(c1)OCCCO2 do in these assays?
p53ts 32C tox: 0%; Imprint erasure: -8%; IkB signaling: 4%; p53ts 39C tox: -9%

Results for C=CC(=O)NC(C)C ?
p53ts 32C tox: -2%[1.84 µM]; Imprint erasure: 2%; IkB signaling: 1%; p53ts 39C tox: 0%

What do the screens show for `COc1cccc(CCc2ccccc2OCC[C@@H]2C[C@@H](O)CN2C)c1`?
p53ts 32C tox: inconclusive; Imprint erasure: -26%; p53ts 39C tox: 13µM*

What do the screens show for `CC(C)NC(=O)C(c1ccccc1)N1Cc2ccccc2C1=O` (centres undefined)?
p53ts 32C tox: -4%

What do the screens show for `COc1ccc(C)cc1NS(=O)(=O)c1cccc2cccnc12`?
p53ts 32C tox: 19%; Imprint erasure: -9%; IkB signaling: 2%; p53ts 39C tox: 17%

What do the screens show for `O=c1cc(-c2ccccc2)oc2c(O)c(O)ccc12`?
p53ts 32C tox: inconclusive; Imprint erasure: -36%; p53ts 39C tox: 13µM*

What do the screens show for `N#CC(=NCCO)C1=C(O)c2ccccc2C1=O`?
p53ts 32C tox: inconclusive; Imprint erasure: 0%[10.9 µM]; IkB signaling: -1%[11.4 µM]; p53ts 39C tox: -16%[9.22 µM]

Results for COc1ccc(C(=O)CC2(O)C(=O)Nc3c(C)cccc32)c(OC)c1OC (centres undefined) ?
p53ts 32C tox: 2%; Imprint erasure: -7%[10.9 µM]; IkB signaling: 1%; p53ts 39C tox: -27%

Results for CCNc1ncc2nc(-c3cc(F)cc(F)c3)c(=O)n(C[C@H]3CCCO3)c2n1 ?
p53ts 32C tox: -6%; Imprint erasure: -2%; IkB signaling: 0%[11.4 µM]; p53ts 39C tox: -4%

Results for COc1ccc(CNC(=O)CCCc2nnc3n(CCC(C)C)c(=O)c4sccc4n23)cc1 ?
p53ts 32C tox: -5%; Imprint erasure: -14%[10.9 µM]; IkB signaling: 5%; p53ts 39C tox: 14%

How did Cc1ccccc1S(=O)Cc1ccc(C(=O)N2CCN(c3cccc(C)c3C)CC2)o1 (centres undefined) do in these assays?
p53ts 32C tox: -25%; Imprint erasure: -28%[10.9 µM]; IkB signaling: -4%; p53ts 39C tox: -27%

Results for CN1CCN(c2ncc3nc(-c4ccccc4)c(=O)n(C)c3n2)CC1 ?
p53ts 32C tox: 1%; Imprint erasure: 10µM*; IkB signaling: -2%[11.4 µM]; p53ts 39C tox: -6%

How did Cc1nn(Cc2ccc(Cl)c(Cl)c2)c(C)c1NC(=O)c1cc(-c2ccc3c(c2)OCO3)on1 do in these assays?
p53ts 32C tox: 20µM*; Imprint erasure: -42%; IkB signaling: inconclusive; p53ts 39C tox: inconclusive

How did COc1ccc(CNC(=O)c2cc3cc(OC)ccc3oc2=O)cc1 do in these assays?
p53ts 32C tox: 10%; Imprint erasure: 5%[10.9 µM]; IkB signaling: -2%; p53ts 39C tox: -22%

Results for c1ccc(-c2ccc(-c3ccccn3)nn2)nc1 ?
p53ts 32C tox: 13µM*; Imprint erasure: -89%; IkB signaling: inconclusive; p53ts 39C tox: 10µM*

What do the screens show for `Cc1ccc2cc3cc(C(=O)N4CCCCC4C)oc3nc2c1` (centres undefined)?
p53ts 32C tox: 13µM*; Imprint erasure: -25%; IkB signaling: 1%; p53ts 39C tox: inconclusive

What do the screens show for `COc1ccc2nc(-c3ccccc3)[nH]c2c1`?
p53ts 32C tox: 10µM*; Imprint erasure: -95%; IkB signaling: inconclusive; p53ts 39C tox: 13µM*

Results for O=S(=O)(Nc1cccc(-c2ccc(N3CCCCC3)nn2)c1)c1ccc(Cl)s1 ?
p53ts 32C tox: 10µM*; Imprint erasure: -16%[10.9 µM]; IkB signaling: inconclusive; p53ts 39C tox: 5µM*

What do the screens show for `O=C(CSc1nnc(-c2ccccc2Cl)o1)N1CCCc2ccccc21`?
p53ts 32C tox: -17%; Imprint erasure: -9%[10.9 µM]; IkB signaling: inconclusive; p53ts 39C tox: inconclusive

Results for CN(Cc1ccco1)c1nc(-c2ccccc2C(F)(F)F)nc2ccccc12 ?
p53ts 32C tox: 11%; Imprint erasure: -6%; IkB signaling: 5%[11.4 µM]; p53ts 39C tox: -3%

How did Cc1nn(Cc2ccc(Cl)cc2Cl)c(C)c1NC(=O)CCl do in these assays?
p53ts 32C tox: 18µM*; p53ts 39C tox: 5.6µM*

Results for Cc1ccc(-n2nc3ccc(N)cc3n2)cc1 ?
p53ts 32C tox: 7.9µM*; Imprint erasure: -56%; IkB signaling: 12%; p53ts 39C tox: 7.9µM*

What do the screens show for `Cc1cccc(C2C=C(c3ccc(F)cc3)Nc3nc4ccccc4n32)c1` (centres undefined)?
p53ts 32C tox: 20µM*; Imprint erasure: -26%[10.9 µM]; IkB signaling: inconclusive; p53ts 39C tox: 10µM*

Results for Nc1ncc(S(=O)(=O)N2CCN(c3ccccc3)CC2)cn1 ?
p53ts 32C tox: 6%; Imprint erasure: 5%[10.9 µM]; IkB signaling: -2%; p53ts 39C tox: -17%
